# From PubChem BioAssay AID1851 (National Center for Advancing Translational Sciences (NCATS), 2009)
# Screen size: about 16,000 compounds; about 5,800 (36%) were called active. About 23% were inconclusive and are not listed. Calls follow the shape of the dose curve; as a rule, active = well fitted curve in the direction sought with a large enough effect; inconclusive = small, poorly fitted or top-dose-only effect, or effect the other way; inactive = no such curve, though single readings can be large or run the other way. The list shows a part of the results.
# Biological target: Cytochrome P450 2C19 (Homo sapiens) (UniProt P33261)
# Test: Cytochrome panel assay with activity outcomes
# Details: recombinant CYP, pro-luciferin dealkylation, luminescence, p450-cyp2c19; series mostly up to 57.1 µM
# % is scaled to controls: 0 for no effect and ±100 for the full control effect.
# Sequence of Cytochrome P450 2C19 (Homo sapiens) (P33261 whole entry, looked up): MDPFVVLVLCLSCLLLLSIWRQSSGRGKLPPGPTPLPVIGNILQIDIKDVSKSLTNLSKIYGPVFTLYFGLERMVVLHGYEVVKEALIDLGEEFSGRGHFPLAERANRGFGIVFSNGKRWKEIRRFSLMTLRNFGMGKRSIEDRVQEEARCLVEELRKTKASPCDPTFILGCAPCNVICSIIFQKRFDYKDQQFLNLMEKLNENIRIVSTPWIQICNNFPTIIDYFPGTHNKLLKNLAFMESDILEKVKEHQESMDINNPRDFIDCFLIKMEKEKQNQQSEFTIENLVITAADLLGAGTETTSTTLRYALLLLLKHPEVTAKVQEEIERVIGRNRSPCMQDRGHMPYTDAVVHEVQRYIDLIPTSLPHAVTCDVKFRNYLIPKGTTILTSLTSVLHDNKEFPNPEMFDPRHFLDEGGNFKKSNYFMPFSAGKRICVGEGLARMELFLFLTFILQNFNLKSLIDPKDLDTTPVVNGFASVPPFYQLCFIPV
SMILES,"activity, negative = inhibition",AC50
O=C(O)c1ccccc1C(=O)Nc1nccs1,,inactive
NC(N)=[N+]1CCc2ccccc2C1,,inactive
O=S(=O)(NCc1cc(-c2ccccc2)no1)c1ccc(Cl)cc1,,0.708 µM (active)
N=C(N)c1ccccc1,,inactive
Cn1cc(-c2nc3cnc(N4CCNCC4)nc3n(C)c2=O)c2ccccc21,,10 µM (active)
O=C(c1cnccn1)N1CCC2(CCCN(c3ncccn3)C2)CC1,,inactive
Cc1onc(-c2c(Cl)cccc2Cl)c1C(=O)Nc1ccc2c(c1)OCO2,,1.12 µM (active)
Cc1ccccc1CSc1nsc(N)n1,,11.2 µM (active)
C/C(=N\NC(=O)c1cccc(Cl)c1)c1cccc(NC(=O)C(C)C)c1,,inactive
COC(=O)[C@@H]1C[C@H]1[C@@H](NC(=O)c1cc(C)on1)c1ccccc1,,15.8 µM (active)
COc1cc(O)c2c(O)c3c(c4c2c1[C@@]1(C4)C(C)=CCCC1(C)C)[C@H](O)[C@@]1(O)CC(=O)C(C(N)=O)=C(O)[C@]1(O)C3=O,,2.51 µM (active)
COc1cccc(-c2nccc(NCc3cnc(C)cn3)n2)c1,,inactive
N#[N+]c1ccc(Nc2ccccc2)cc1,23.3% [at 11.4 µM] (inactive),
Cc1ccc(C)c(/C(O)=C2\C(=O)C(=O)N(Cc3cccnc3)C2c2cccnc2)c1 (configuration not stated),,inactive
NS(=O)(=O)c1ccc(NCc2ccccc2OCc2ccccc2F)cc1,,6.31 µM (active)
CC(=O)NC1=NC(=O)C(C)S1 (configuration not stated),,inactive
COc1ccc2c(c1OC)C(=O)O[C@@H]2[C@H]1c2c(cc3c(c2OC)OCO3)CCN1C,,0.158 µM (active)
Cc1ccc(C(=O)/C=C/c2c[nH]c3ccccc23)cc1,,3.55 µM (active)
O=c1c2ccccc2nc(SCc2ccccc2Cl)n1Cc1ccccc1,,2.82 µM (active)
Cn1c(Oc2ccccc2)c(C=O)c2ccccc21,,4.47 µM (active)
O=C(Nc1ncc(Cc2ccccc2)s1)C1COc2ccccc2O1 (configuration not stated),,inactive

SMILES,"activity, negative = inhibition",AC50
Nc1nc(-c2ccccc2)cc(-c2ccccc2O)n1,,10 µM (active)
COc1cccc([C@H]2Oc3ccc(OC)cc3/C(=N\O[C@@H]3O[C@H](COC(C)=O)[C@H](OC(C)=O)[C@H](OC(C)=O)[C@H]3OC(C)=O)[C@@H]2O)c1,14.8% [at 11.4 µM] (inactive),
COC(=O)[C@H]1C[C@@H]1[C@H](NC(C)=O)c1ccccc1,,inactive
Cn1cc(-c2nc3cnc(Oc4cccc(Cl)c4)nc3n(CCC#N)c2=O)c2ccccc21,,inactive
Cc1cnc(CNc2ccnc(-c3ccccc3C(F)(F)F)n2)cn1,,inactive
O=C(N/N=C/c1cc([N+](=O)[O-])ccc1N1CCNCC1)c1ccc([N+](=O)[O-])cc1,,inactive
O=C(O)c1cc2c(o1)CCC/C2=N\O,,inactive
Cc1cc(C(=O)N/N=C/c2cccc(OC(=O)c3ccco3)c2)n[nH]1,,25.1 µM (active)
O=P(O)(O)O[C@@H]1O[C@H](CO)[C@@H](O)[C@H](O)[C@@H]1O,38.5% [at 11.4 µM] (inactive),
CC1=CC2=NC(=O)CC(C)(C(=O)N(CC(=O)NC(C)(C)C)Cc3cccs3)N2C=C1 (configuration not stated),,inactive
O=C1SC(c2ccccc2)=C/C1=C\N1CCCCC1,,2 µM (active)
Cc1ccc(S(=O)(=O)Nc2nc(C)c(NC(=O)Nc3ccc(Cl)cc3Cl)s2)cc1,,14.1 µM (active)
N#C/C(=C\c1cc(Cl)cc(Cl)c1O)C(=O)NC1CCCCC1,,15.8 µM (active)
CN(C)C(=O)c1ccc(-c2nc(Nc3ccc(F)cc3)c3ccccc3n2)cc1,,31.6 µM (active)
CCC(CC)C(=O)Nc1cccc(/C(C)=N\NC(=O)c2ccc(C)s2)c1,,inactive
CCn1c(O)c(/C=N/N=C2CCCC2)c2ccc(C3=NNC(=O)CC3)cc21,,inactive
COC(=O)C/C=C\[C@@H](C)[C@@H](/C=N\O[C@@H](C)c1cn([C@H]2COC[C@H]2O)nn1)NS(=O)(=O)c1ccc(C)cc1,-9.22% [at 11.4 µM] (inactive),
Cc1ccc(S(=O)(=O)N2CCN(Cc3ccccc3C(F)(F)F)CC2)cc1,,2.24 µM (active)
CC(=O)CCCCn1c(=O)c2c(ncn2C)n(C)c1=O,,inactive
NN(CC(=O)O)CC(=O)O,14.5% [at 11.4 µM] (inactive),
O=C(Nc1ncc(Cc2cc(Cl)ccc2Cl)s1)c1ccc([N+](=O)[O-])cc1,,2 µM (active)

SMILES,"activity, negative = inhibition",AC50
CCC[C@@H]1C[C@@]1(CCC)C(NC(=O)c1ccco1)c1ccc(Cl)cc1 (some centres not stated),,3.16 µM (active)
NCCNC(=O)c1ncsc1-c1cccc(F)c1,,inactive
CCc1ccccc1NC(=O)C(C)n1nc([N+](=O)[O-])c(Br)c1C (configuration not stated),,2.51 µM (active)
COc1ccc(OC)c2[nH]c(=O)c(CCNS(=O)(=O)c3ccc(C)cc3)cc12,,15.8 µM (active)
COc1ccc(NC(=S)Nc2ccccc2)cc1,,2 µM (active)
Cn1c(=O)c(-c2ccc(F)cc2)nc2cncnc21,,inactive
Cc1cccc(-n2nc([N+](=O)[O-])c(=NCc3cccnc3)n2O)c1,,6.31 µM (active)
N=C(N)SCc1nc(-c2ccc(Cl)cc2)no1,,1 µM (active)
CO[C@H]1COC(=O)[C@@H](C)COC(=O)[C@@H](COCc2ccccc2)NC(=O)C/C=C\[C@H]1C,37.5% [at 11.4 µM] (inactive),
COc1ccc(Oc2nc(C)cc(C)c2S(=O)(=O)c2ccc(C)cc2)cc1,,14.1 µM (active)
CC(=O)Nc1ccc(-c2cc(C(=O)O)c3cc4ccccc4cc3n2)cc1,9.44% [at 11.4 µM] (inactive),
O=C1c2ccccc2CCC12N=NCC2c1ccc(Cl)cc1 (configuration not stated),,0.562 µM (active)
CC(C)(C)CC(C)(C)c1ccc(OCOCCOCCO)c(Cc2cc(C(C)(C)CC(C)(C)C)cc(Cc3cc(C(C)(C)CC(C)(C)C)ccc3OCOCCOCCO)c2OCOCCOCCO)c1,,inactive
CCCCNC(=O)C(=O)NC(C)CCc1ccccc1 (configuration not stated),,14.1 µM (active)
O=C(O)C12CC3(C(=O)O)CC(C(=O)O)(CC(C(=O)O)(C1)C3=O)C2=O,-11.5% [at 11.4 µM] (inactive),
CCCOc1ccc(N2C(=O)CC(S/C(N)=N/N=C(\C)c3cccs3)C2=O)cc1 (configuration not stated),,6.31 µM (active)
CCOC(=O)C1CCCN(C(=O)c2sc3nc(-c4ccc(OC)cc4)cn3c2C)C1 (configuration not stated),,7.94 µM (active)
O=C(O)[C@@H]1CCCN1Cc1ccc2c(c1)OCO2,14.1% [at 11.4 µM] (inactive),
O=C(O)CCCCCNC(=O)c1ccccc1Br,,inactive
COc1cccc(Nc2ncc(C(=O)O)c3ccccc23)c1,,inactive
